The values that follow come from PubChem BioAssay (NCATS).

Structures are written as SMILES. Results filed as inconclusive are left out. Where a call stands in place of a potency, no number is given. Activity calls are given as the source filed them. Calls come from the whole dose curve; as a rule, active = well fitted inhibition curve with a large enough effect; inconclusive = small, poorly fitted or top-dose-only effect; inactive = no such curve, though single readings can be large or run the other way.
Potency is the fitted concentration of half-maximal effect.

The test deals with Zika virus NS2B-NS3 protease (linked construct). Put plainly: Primary screen NINDS Rhodamine qHTS for Zika virus inhibitors (AID 1347160). Note: nearly all actives have a fitted effect of over 55% in size. Conditions: purified NS2B-NS3 protease, Rhodamine110 substrate fluorescence; series mostly up to 33.1 µM. The method, boiled down:
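Percent inhibition, normalized to uninhibited and enzyme-free controls, is fitted to a 4-parameter Hill equation. Fluorescence change comes from a 15-min cleavage of 1.5 microM bis-peptide Rhodamine110 substrate by 25 nM linked NS2B-NS3 at room temperature.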
Take `C[C@]1(OC(=O)/C=C\c2ccc(O)cc2)C[C@@H](O)[C@]2(O)C=CO[C@@H](O[C@@H]3O[C@H](CO)[C@@H](O)[C@H](O)[C@H]3O)C12` (stereo not given in full): the Potency result is “inactive”.

For the molecule `CC(=O)O[C@H]1[C@H](O[C@H]2CC[C@]34C[C@]35CC[C@]3(C)[C@@H]([C@@]6(C)CC[C@@H](C(C)(C)O)O6)[C@@H](O)C[C@@]3(C)[C@@H]5C[C@H](O[C@@H]3O[C@H](CO)[C@@H](O)[C@H](O)[C@H]3O)[C@H]4C2(C)C)OC[C@@H](OC(C)=O)[C@@H]1O`, the Potency entry is “inactive”.

Consider `COC(=O)C1=COC(OC2OC(CO)C(O)C(O)C2O)C2C(COC(=O)/C=C/c3ccc(O)cc3)C(O)C(O)C12` (stereo not given), for which the Potency result was “inactive”.

Consider `O=C(O)CC1CCC(c2ccc(NC(=O)c3nnc(Nc4ccc(F)c(F)c4)o3)cc2)CC1` (stereo not given), for which the Potency is 14.1 µM (active).

On to `C=C1CC2C3(C)C(O)CC(=O)C(C)(C)C3C(O)C(OC(C)=O)C2(C)C2C(=O)OC(C)(C(=O)OC)C(=O)C12C` (stereo not given), for which the Potency entry was “inactive”.
